# Data: the supplement of paper PMC9135407
# Several values for one entry are separate records, joined by “and”; a condition that tells them apart may be missing. Equal values may be shown once. Where a name gives a salt, the structure may show the parent alone. Out of some 5,800 compounds screened, about 620 (11%) showed activity. This excerpt belongs to a sample that is enriched for actives. Unmarked numbers belong to inactive results.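 How the source made its calls: active = score above a cut-off or among the top three wells of a plate; in these data no inactive exceeds 0.85.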
# Tested on: primary human hepatic stellate cells (donor 1)
# Experiment: scaled lipid accumulation score (0 = DMSO-like, 1 = nortriptyline-like); higher = stronger HSC inactivation (lipid re-accumulation), active = hit call of the paper
# Details: 48 h
# [1] = library stock concentration: 3.33 mM
# [2] = library stock concentration: 10 mM
# [3] = library stock concentration: 1 mM
# [4] = library stock concentration: 80 uM
# [5] = library stock concentration: 400 uM
# [6] = library stock concentration: 2 mM
smiles,measurement,setting,value
CNc1nc(Nc2cnn(C3CCN(C4COC4)CC3F)c2Cl)ncc1C(F)(F)F (configuration not stated),scaled lipid accumulation score,[1],≤ -0.009
same,scaled lipid accumulation score,[2],≤ 0
CCCCC(C)(O)CC=CC1C(O)CC(=O)C1CCCCCCC(=O)OC (configuration not stated) [8-iso Misoprostol],scaled lipid accumulation score,[3],≤ 0
CCc1cncnc1N1CCN(Cc2nc3ccc(C(F)(F)F)cc3[nH]2)CC1,scaled lipid accumulation score,[4],≤ 0
same,scaled lipid accumulation score,[5],≤ 0
same,scaled lipid accumulation score,[6],≤ 0
same,scaled lipid accumulation score,[1],≤ 0
same,scaled lipid accumulation score,[2],0.077 and 0.419 and ≤ 0
CN1CCN(c2nc3cc(C(F)(F)F)ccc3n3cccc23)CC1.O=C(O)/C=C\C(=O)O [listing 1 of 2 here],scaled lipid accumulation score,[2],0.974 (active)
CN1CCN(c2nc3cc(C(F)(F)F)ccc3n3cccc23)CC1.O=C(O)/C=C\C(=O)O [listing 2 of 2 here],scaled lipid accumulation score,[2],1.15 (active)
CCCCC/C=C\C[C@@H](O)/C=C/c1cccc(C[C@@H](O)CCCCO)n1,scaled lipid accumulation score,library stock concentration: 100 uM,≤ -0.021
CCNC(=O)CCC/C=C\C[C@@H]1[C@@H](CC[C@@H](O)CCc2ccccc2)[C@H](O)C[C@@H]1O [Latanoprost ethyl amide],scaled lipid accumulation score,[3],≤ 0
O=C1NCCc2[nH]c(-c3ccnc(-c4cnc5ccccc5c4)c3)cc21 [MK-2 Inhibitor III],scaled lipid accumulation score,[1],≤ 0
C=C[C@H]1CN2CC[C@H]1C[C@H]2[C@H](O)c1ccnc2ccc(OC)cc12 [Quinine],scaled lipid accumulation score,library stock concentration: 6.2 mM,0.205
C=C[C@H]1CN2CC[C@H]1C[C@H]2[C@H](O)c1ccnc2ccc(OC)cc12 [Quinine sulfate],scaled lipid accumulation score,library stock concentration: 4.7 mM,0.308
same,scaled lipid accumulation score,[2],≤ 0 and 0.364
C=C[C@H]1CN2CC[C@H]1C[C@H]2[C@H](O)c1ccnc2ccc(OC)cc12 [Quinine HCl Dihydrate],scaled lipid accumulation score,[1],0.077
same,scaled lipid accumulation score,[2],0.31
CC(C)[C@H](N)C(=O)OCC(CO)OCn1cnc2c(=O)nc(N)[nH]c21 (some centres not stated),scaled lipid accumulation score,[2],0.228
CCCCCCC[C@H](O)/C=C/[C@H]1[C@H](O)CC(=O)[C@@H]1C/C=C\CCCC(=O)O [20-ethyl Prostaglandin E2],scaled lipid accumulation score,[3],≤ 0
CC(CCCO)C1CCC2C3C(O)CC4CC(=O)CCC4(C)C3CC(O)C12C (configuration not stated) [3-keto Petromyzonol],scaled lipid accumulation score,[3],≤ 0
CN(C)CCOC(=O)COc1ccc(Cl)cc1 [Meclofenoxate hydrochloride],scaled lipid accumulation score,,≤ 0
same,scaled lipid accumulation score,[2],≤ -0.027
CC/C(=C(\c1ccccc1)c1ccc(OCCN(C)C)cc1)c1ccccc1 [Tamoxifen],scaled lipid accumulation score,[2],0.674 and 0.394
same,scaled lipid accumulation score,library stock concentration: 13.5 mM,0.777
CN(C)CCOc1ccc(/C(=C(/CCCl)c2ccccc2)c2ccccc2)cc1,scaled lipid accumulation score,[2],≤ 0
CC/C(=C(\c1ccccc1)c1ccc(OCCN(C)C)cc1)c1ccccc1 [Tamoxifen Citrate],scaled lipid accumulation score,[1],0.368
same,scaled lipid accumulation score,[2],0.579
CN(C)CCOC(=O)COc1ccc(Cl)cc1 [Meclofenoxate (Centrophenoxine) HCl],scaled lipid accumulation score,[1],≤ 0
same,scaled lipid accumulation score,[2],0.043
CN(C)CCOc1ccc(/C(=C(/CCCl)c2ccccc2)c2ccccc2)cc1 [Toremifene Citrate],scaled lipid accumulation score,[1],0.112
CN(C)CCOc1ccc(/C(=C(/CCCl)c2ccccc2)c2ccccc2)cc1 [Toremifene],scaled lipid accumulation score,library stock concentration: 4.9 mM,0.264
CN(C)CCOC(=O)COc1ccc(Cl)cc1 [Centrophenoxine hydrochloride],scaled lipid accumulation score,[2],0.032
CN(C)CCOc1ccc(/C(=C(/CCCl)c2ccccc2)c2ccccc2)cc1.O=C(O)CC(O)(CC(=O)O)C(=O)O,scaled lipid accumulation score,[2],0.946 (active)
CC/C(=C(\c1ccccc1)c1ccc(OCCN(C)C)cc1)c1ccccc1 [Tamoxifen citrate],scaled lipid accumulation score,,0.372
same,scaled lipid accumulation score,library stock concentration: 3.5 mM,0.611
same,scaled lipid accumulation score,library stock concentration: 5.4 mM,0.421
same,scaled lipid accumulation score,[2],0.253 and 0.681 and 0.432
OCCOc1ccc(/C(=C(/CCCl)c2ccccc2)c2ccccc2)cc1 [Ospemifene],scaled lipid accumulation score,[1],0.069
same,scaled lipid accumulation score,[2],0.171
CN(C)CCOc1ccc(C(=C(CCCl)c2ccccc2)c2ccccc2)cc1.O=C(O)CC(O)(CC(=O)O)C(=O)O [Toremifene Citrate],scaled lipid accumulation score,[2],1.23 (active)
O=C(O)CSCC(=O)NC1CCSC1=O (configuration not stated) [Erdosteine],scaled lipid accumulation score,[1],≤ 0
same,scaled lipid accumulation score,[2],≤ 0
O=C(O)CSCC(=O)NC1CCSC1=O (configuration not stated),scaled lipid accumulation score,[2],≤ 0
CC(C)OC(=O)CCC/C=C/C[C@@H]1[C@@H](/C=C/[C@H](O)CCc2ccccc2)[C@H](O)C[C@@H]1O,scaled lipid accumulation score,[3],≤ 0
C1CNCCN1 [Piperazine],scaled lipid accumulation score,[2],≤ 0
same,scaled lipid accumulation score,library stock concentration: 23.2 mM,0.066
O=C(O)CCCCC(CCSCc1ccccc1)SCc1ccccc1 (configuration not stated),scaled lipid accumulation score,[1],≤ 0
same,scaled lipid accumulation score,[2],≤ 0
CCCC[C@@H](C=O)NC(=O)[C@H](CC(C)C)NC(=O)[C@H](CC(C)C)NC(C)=O,scaled lipid accumulation score,library stock concentration: 13 mM,0.811
CC(C)c1ccc(NC(=O)Cn2cnc3c2c(=O)n(C)c(=O)n3C)cc1,scaled lipid accumulation score,[1],≤ 0
same,scaled lipid accumulation score,[2],≤ 0
CCCCC/C=C\C/C=C\CCCCCCCC(=O)OCC [Linoleic Acid ethyl ester],scaled lipid accumulation score,[3],≤ 0
OCCCNc1cc(-c2ccnc(Nc3cccc(Cl)c3)n2)ccn1 [listing 1 of 2 here],scaled lipid accumulation score,[4],0.137
same,scaled lipid accumulation score,[5],0.324
same,scaled lipid accumulation score,[6],0.587
OCCCNc1cc(-c2ccnc(Nc3cccc(Cl)c3)n2)ccn1 [listing 2 of 2 here],scaled lipid accumulation score,[2],0.957 (active)
COc1ccc(Nc2nccc(NCCO)n2)cc1 [Cardiogenol C (hydrochloride)],scaled lipid accumulation score,[3],≤ 0
COc1ccc(Nc2nccc(NCCO)n2)cc1 [Cardiogenol C hydrochloride],scaled lipid accumulation score,[2],≤ 0
C[C@@]1(c2cc(-c3cncnc3)c(F)cc2F)CCSC(N)=N1,scaled lipid accumulation score,[1],≤ 0
same,scaled lipid accumulation score,[2],≤ 0
"CCCCCCCCCCC/C=C\C/C=C\CCCC(=O)O [Eicosa-5,8-dienoic acid (20:2 n-12)]",scaled lipid accumulation score,[3],≤ -0.021
COc1cc(C(C)=O)ccc1OCCCN1CCC(c2noc3cc(F)ccc23)CC1,scaled lipid accumulation score,[2],0.933 (active)
COc1cc(C(C)=O)ccc1OCCCN1CCC(c2noc3cc(F)ccc23)CC1 [Iloperidone],scaled lipid accumulation score,[1],0.045
same,scaled lipid accumulation score,[2],0.477
Cc1nc2n(c(=O)c1CCN1CCC(c3noc4cc(F)ccc34)CC1)CCCC2O (configuration not stated) [Paliperidone],scaled lipid accumulation score,[2],0.223
C[Se]CC[C@H](N)C(=O)O,scaled lipid accumulation score,[2],≤ 0
COc1ccc(N(C(=O)Nc2c(C)cccc2C)c2cc(Nc3ccc(N4CCN(C)CC4)cc3)ncn2)c(OC)c1,scaled lipid accumulation score,[4],≤ -0.016
same,scaled lipid accumulation score,[5],0.184
same,scaled lipid accumulation score,[6],0.849
Cc1ccc(-c2ccc3c(ccc4sc5c(c43)NC[C@@H](C)NC5=O)n2)cn1 [listing 1 of 2 here],scaled lipid accumulation score,[2],1.28 (active)
Cc1ccc(-c2ccc3c(ccc4sc5c(c43)NC[C@@H](C)NC5=O)n2)cn1 [listing 2 of 2 here],scaled lipid accumulation score,[4],≤ -0.001
same,scaled lipid accumulation score,[5],≤ -0.001
same,scaled lipid accumulation score,[6],0.744
CN(C)CC(c1ccc(O)cc1)C1(O)CCCCC1 (configuration not stated),scaled lipid accumulation score,[2],≤ 0
CN(C)CC(c1ccc(O)cc1)C1(O)CCCCC1 (configuration not stated) [Desvenlafaxine Succinate],scaled lipid accumulation score,[1],≤ 0
same,scaled lipid accumulation score,[2],≤ -0.001
CN(C)CC(c1ccc(O)cc1)C1(O)CCCCC1 (configuration not stated) [Desvenlafaxine],scaled lipid accumulation score,[1],≤ 0
same,scaled lipid accumulation score,[2],≤ -0.001
Cc1ccc(NC(=O)C(C)C)cc1C1CCN(Cc2ccc(Oc3ccc(F)c(F)c3)cc2)CC1.Cl,scaled lipid accumulation score,[2],1.29 (active)
CC(=O)c1ccc(N2CCOCC2)cc1O [DNA-PK Inhibitor III],scaled lipid accumulation score,[1],≤ 0
N[C@@H](CCC(=O)N[C@@H](CSN=O)C(=O)NCC(=O)O)C(=O)O [S-Nitrosoglutathione],scaled lipid accumulation score,[2],≤ -0.032
Cc1cc2nc3c(=O)[nH]c(=O)nc-3n(CC(O)C(O)C(O)COP(=O)(O)O)c2cc1C (configuration not stated),scaled lipid accumulation score,[2],≤ 0
CC1=C(C(=O)OC2CCCCC2)C(c2ccc([N+](=O)[O-])cc2)C2=C(CC(C)(C)CC2=O)N1 (configuration not stated) [listing 1 of 2 here],scaled lipid accumulation score,[1],0.763
CC1=C(C(=O)OC2CCCCC2)C(c2ccc([N+](=O)[O-])cc2)C2=C(CC(C)(C)CC2=O)N1 (configuration not stated) [listing 2 of 2 here],scaled lipid accumulation score,[2],0.997 (active)
COC(=O)C1=C(C)NC(C)=C(C(=O)OC2CCCN(Cc3ccccc3)C2)C1c1cccc([N+](=O)[O-])c1 (configuration not stated),scaled lipid accumulation score,[2],0.032
COC(=O)C1=C(C)NC(C)=C(C(=O)OC2CCCN(Cc3ccccc3)C2)C1c1cccc([N+](=O)[O-])c1 (configuration not stated) [Benidipine HCl],scaled lipid accumulation score,[1],0.027
same,scaled lipid accumulation score,[2],0.476
CCCCCCOc1ccccc1C(N)=O [Exalamide],scaled lipid accumulation score,[2],≤ -0.027
CNCCCCOc1ccccc1Cc1ccccc1.Cl [Bifemelane hydrochloride],scaled lipid accumulation score,[2],1.41 (active)
CNCCCCOc1ccccc1Cc1ccccc1 [Bifemelane],scaled lipid accumulation score,[2],1.08 (active)
COC(=O)c1c(C)[nH]c(C)c1C(=O)c1ccccc1Cc1ccccc1,scaled lipid accumulation score,[2],0.13 and 0.001
CCOC(=O)c1c(Cc2cccc(Cl)c2)[nH]c2c1cc(O)c1ccccc12,scaled lipid accumulation score,[3],≤ 0
CC/C=C\C/C=C\C/C=C\CCCCCCCC(=O)NCCO [.alpha.-Linolenoyl Ethanolamide],scaled lipid accumulation score,[3],0.006
CCOc1nc(NC(=O)Cc2cc(OC)ccc2OC)cc(N)c1C#N [JNK Inhibitor VIII],scaled lipid accumulation score,[1],≤ 0
CNc1cc(OC)c(C(=O)NC2CCN(Cc3ccccc3)C2C)cc1Cl (configuration not stated) [Nemonapride],scaled lipid accumulation score,[2],0.728
NC(=O)Nc1sc(-c2ccccc2)cc1C(N)=O [IKK-2 Inhibitor VI],scaled lipid accumulation score,[1],≤ 0
